Consider 28 compounds from the antibiotic and cytotoxicity screens of Wong et al. (2023).

The campaign covered roughly 39,000 compounds. About 3,300 (8.5%) were called active. The sample holds actives, similar compounds and a random draw of the others, so the mix is not that of the screen.

The test system of this experiment is HepG2. In words: cytotoxicity call (relative viability < 0.9). The following applies: 10 µM.
For `COc1ccc(CCN)cc1OC`, the cytotoxicity call was “inactive”.
Take `CN1CCc2cc3c(cc2C1C1OC(=O)c2c1ccc1c2OCO1)OCO3` (stereo not drawn): the cytotoxicity call was “inactive”.
As for `CC12CCC3C(CCC4CC(O)CCC43C)C1CCC2=O` (stereo not drawn), the cytotoxicity call is “inactive”.
For `O=C(NC(=O)c1c(F)cccc1F)Nc1cc(Cl)c(OC(F)(F)C(F)C(F)(F)F)cc1Cl` (stereo not drawn) the value was “active”.
For `NCC1(c2ccc(Cl)cc2)CC1` the value was “inactive”; for `Cc1ccc(OC(=O)N(C)C[C@H]2OCc3ccccc3-c3c(n(C)c4ccccc34)C(=O)N([C@@H](C)CO)C[C@@H]2C)cc1`, “active”; for `COC(=O)[C@]1(Cc2ccccc2N=[N+]=[N-])N=C(c2ccc(OCCCO)cc2)O[C@@H]1c1ccccc1N=[N+]=[N-]`, “active”.
For `COc1cc2c(cc1OC)C13CCN4CC5=CCOC6CC(=O)N2C1C6C5CC43` (stereo not drawn) the value was “inactive”; for `C[C@H]1CN([C@@H](C)CO)C(=O)CCCn2cc(nn2)CO[C@@H]1CN(C)C(=O)Oc1ccc2ccccc2c1`, “inactive”.
With `CC(C)[C@@H](Br)C(=O)NC(N)=O`, the cytotoxicity call is “inactive”.
Next, `COC(=O)C1(O)C[C@H]2CC[C@@H](C1)N2C` (stereo partly drawn): “inactive”; `CC(C)(C)[C@H]1CC[C@@]2(CC1)C[C@@H](C[Si](C)(C)C)OO2`: “inactive”.
For `NCCc1cc(O)c(O)cc1O` the value was “inactive”; for `CC1OC(OC2CC(O)C3(CO)C4C(O)CC5(C)C(C6=CC(=O)OC6)CCC5(O)C4CCC3(O)C2)C(O)C(O)C1O.O.O.O.O.O.O.O.O` (stereo not drawn), “active”.
With `O=C1NCC2(CNC2)O1`, the cytotoxicity call was “inactive”.
Next, `COC(=O)[C@@]1(Cc2ccccc2CN=[N+]=[N-])N=C(c2ccc(OCCCO)cc2)O[C@H]1c1ccccc1CN=[N+]=[N-]`: “inactive”; `O=c1[nH]c2cc(N3CCNCC3)ccc2o1`: “active”.
For `NC(=O)C12CC(CN1)C2` the value was “inactive”.
On to `CC(=O)Oc1ccc(Cl)c2cccnc12`, for which the cytotoxicity call was “active”.
Next, `NC(=O)c1ccc(N)nc1`: “active”; `CN1CCN(CC2CC2)C(=O)C12CCNCC2`: “inactive”; `CC1(C)C(O)CC(=O)C2(C)C1CC(=O)C1(C)C2CCC2(C)C(c3ccoc3)OC(=O)C3OC321` (stereo not drawn): “inactive”.
For `COc1ccc(C2(CN)CCOCC2)cc1` the value was “inactive”.
Regarding `COc1ccc(OC(=O)N(C)C[C@H]2OCc3ccccc3-c3c(n(C)c4ccccc34)C(=O)N([C@H](C)CO)C[C@@H]2C)cc1`, the cytotoxicity call was “inactive”.
Next, `C[C@@H](N)Cc1cccc(O)c1`: “inactive”.
For `C=CC1CN2CCC1CC2C(O)c1ccnc2ccccc12` (stereo not drawn) the value was “inactive”; for `C=CCOC(=O)[C@@H]1[C@H](C(=O)OC)N(C)[C@@H](c2ccccc2)[C@]12C(=O)Nc1ccc(I)cc12`, “inactive”.
For `Cn1c(CCN)nc2ccccc21` the value was “inactive”.
